The values below come from ChEMBL document CHEMBL1961873, “Compounds: GSK PKIS; Assays: Nanosyn kinase panel” (2012).

The target of assay [1] is T1, Serine/threonine-protein kinase Nek9 (Homo sapiens) (UniProt Q8TD19).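 Note: each value is a mean percent inhibition of NEK9.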
T1 sequence (whole entry): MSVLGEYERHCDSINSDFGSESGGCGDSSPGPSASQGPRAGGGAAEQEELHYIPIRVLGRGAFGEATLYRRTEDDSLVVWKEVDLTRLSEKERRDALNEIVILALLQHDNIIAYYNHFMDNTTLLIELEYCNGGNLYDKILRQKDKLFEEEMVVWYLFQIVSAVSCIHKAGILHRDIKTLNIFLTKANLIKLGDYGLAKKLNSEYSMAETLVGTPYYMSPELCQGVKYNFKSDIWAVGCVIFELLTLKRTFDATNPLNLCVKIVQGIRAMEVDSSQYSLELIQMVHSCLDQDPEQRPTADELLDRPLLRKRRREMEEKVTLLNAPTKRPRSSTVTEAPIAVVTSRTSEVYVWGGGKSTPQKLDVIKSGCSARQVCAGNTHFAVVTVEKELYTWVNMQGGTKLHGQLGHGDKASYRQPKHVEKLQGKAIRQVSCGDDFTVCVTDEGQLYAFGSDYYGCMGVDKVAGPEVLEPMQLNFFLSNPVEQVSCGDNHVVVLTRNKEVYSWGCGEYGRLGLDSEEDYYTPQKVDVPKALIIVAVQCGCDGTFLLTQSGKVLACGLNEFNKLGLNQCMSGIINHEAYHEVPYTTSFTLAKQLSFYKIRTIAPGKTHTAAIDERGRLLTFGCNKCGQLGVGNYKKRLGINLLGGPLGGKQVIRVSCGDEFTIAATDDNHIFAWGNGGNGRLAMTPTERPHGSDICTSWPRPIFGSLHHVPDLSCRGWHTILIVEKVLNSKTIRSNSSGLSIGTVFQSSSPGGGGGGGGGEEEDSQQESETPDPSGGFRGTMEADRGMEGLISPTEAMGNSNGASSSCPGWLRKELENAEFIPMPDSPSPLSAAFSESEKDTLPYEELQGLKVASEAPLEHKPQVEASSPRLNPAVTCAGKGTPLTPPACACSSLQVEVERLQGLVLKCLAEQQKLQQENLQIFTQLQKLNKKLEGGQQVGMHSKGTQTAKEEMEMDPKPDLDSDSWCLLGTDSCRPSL
Conditions: at 1 µM.

Assay [2] has as its target Serine/threonine-protein kinase PLK1 (Homo sapiens) (UniProt P53350). Conditions: at 0.1 µM.
Assay [3] shares this target. Conditions: at 1 µM.
The target in assay [4] is T2, Dual specificity protein kinase TTK (Homo sapiens) (UniProt P33981).
T2 sequence (whole entry): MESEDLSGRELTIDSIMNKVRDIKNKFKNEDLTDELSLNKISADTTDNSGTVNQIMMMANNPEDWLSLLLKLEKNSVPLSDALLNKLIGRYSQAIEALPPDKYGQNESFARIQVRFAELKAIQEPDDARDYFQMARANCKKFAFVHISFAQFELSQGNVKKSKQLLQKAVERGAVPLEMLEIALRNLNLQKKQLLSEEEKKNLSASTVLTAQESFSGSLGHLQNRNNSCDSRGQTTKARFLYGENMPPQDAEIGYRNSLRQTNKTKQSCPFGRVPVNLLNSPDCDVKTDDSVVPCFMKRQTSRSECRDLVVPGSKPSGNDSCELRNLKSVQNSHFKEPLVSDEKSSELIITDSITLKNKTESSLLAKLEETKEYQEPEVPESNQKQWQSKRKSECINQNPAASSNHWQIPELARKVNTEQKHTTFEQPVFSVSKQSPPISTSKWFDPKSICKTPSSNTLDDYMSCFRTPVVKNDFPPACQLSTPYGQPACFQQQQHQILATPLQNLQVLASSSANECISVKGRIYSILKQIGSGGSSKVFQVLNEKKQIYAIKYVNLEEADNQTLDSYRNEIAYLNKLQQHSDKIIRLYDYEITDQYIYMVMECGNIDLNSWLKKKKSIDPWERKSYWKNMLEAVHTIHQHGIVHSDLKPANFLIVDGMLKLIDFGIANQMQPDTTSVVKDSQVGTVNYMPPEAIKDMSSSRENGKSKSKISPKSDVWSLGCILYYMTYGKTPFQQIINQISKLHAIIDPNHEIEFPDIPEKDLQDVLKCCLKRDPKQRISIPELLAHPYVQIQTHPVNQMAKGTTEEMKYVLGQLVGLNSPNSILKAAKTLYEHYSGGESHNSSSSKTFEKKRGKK
The note with it: at 0.1 µM.

Assay [5] deals with T3, Receptor-type tyrosine-protein kinase FLT3 (Homo sapiens), P36888 [D835Y].
T3 sequence (whole entry): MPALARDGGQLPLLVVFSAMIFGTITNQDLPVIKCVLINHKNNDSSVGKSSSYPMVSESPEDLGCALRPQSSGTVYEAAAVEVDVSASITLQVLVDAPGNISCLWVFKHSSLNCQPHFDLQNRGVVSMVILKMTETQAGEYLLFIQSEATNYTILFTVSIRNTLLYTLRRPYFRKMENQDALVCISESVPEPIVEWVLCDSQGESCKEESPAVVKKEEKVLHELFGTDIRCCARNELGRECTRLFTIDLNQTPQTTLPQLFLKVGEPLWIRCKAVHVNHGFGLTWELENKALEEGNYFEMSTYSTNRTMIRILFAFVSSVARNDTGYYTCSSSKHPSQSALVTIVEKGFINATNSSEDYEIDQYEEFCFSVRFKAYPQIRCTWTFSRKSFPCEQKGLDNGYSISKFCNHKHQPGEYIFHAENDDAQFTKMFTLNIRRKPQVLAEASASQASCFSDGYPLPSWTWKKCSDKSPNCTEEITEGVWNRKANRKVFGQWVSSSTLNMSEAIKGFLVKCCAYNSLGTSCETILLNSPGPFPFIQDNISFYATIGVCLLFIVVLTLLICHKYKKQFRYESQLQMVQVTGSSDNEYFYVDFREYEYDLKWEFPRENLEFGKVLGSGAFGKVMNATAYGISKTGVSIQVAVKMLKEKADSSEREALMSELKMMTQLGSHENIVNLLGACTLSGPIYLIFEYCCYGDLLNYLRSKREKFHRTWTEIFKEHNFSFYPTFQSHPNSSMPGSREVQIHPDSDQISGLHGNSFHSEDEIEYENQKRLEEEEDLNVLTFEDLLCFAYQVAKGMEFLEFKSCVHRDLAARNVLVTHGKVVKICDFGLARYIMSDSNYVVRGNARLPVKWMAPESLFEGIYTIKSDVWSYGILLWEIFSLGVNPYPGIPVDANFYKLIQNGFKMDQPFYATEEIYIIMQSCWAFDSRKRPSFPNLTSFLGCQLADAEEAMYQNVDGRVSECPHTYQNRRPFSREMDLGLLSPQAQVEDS
The note with it: at 1 µM.

In assay [6] the target is Vascular endothelial growth factor receptor 3 (Homo sapiens) (UniProt P35916). Conditions: at 0.1 µM.
Assay [7] has the same target. The note with it: at 1 µM.
The target of assay [8] is Macrophage colony-stimulating factor 1 receptor (Homo sapiens) (UniProt P07333). Conditions: at 0.1 µM.
The target is the same in assay [9]. The note with it: at 1 µM.
Assay [10] addresses Tyrosine-protein kinase Fyn (Homo sapiens) (UniProt P06241). The note with it: at 0.1 µM.
For assay [11] the target is unchanged. The note with it: at 1 µM.
In assay [12] the target is Tyrosine-protein kinase HCK (Homo sapiens) (UniProt P08631). The note with it: at 0.1 µM.
For assay [13] the target is unchanged. The note with it: at 1 µM.
Assay [14] deals with Insulin-like growth factor 1 receptor (Homo sapiens) (UniProt P08069). Conditions: at 0.1 µM.
Assay [15] has the same target. The note with it: at 1 µM.
Assay [16] deals with Insulin receptor (Homo sapiens) (UniProt P06213). Conditions: at 0.1 µM.
Assay [17] has the same target. Conditions: at 1 µM.
Assay [18] addresses Insulin receptor-related protein (Homo sapiens) (UniProt P14616). The note with it: at 0.1 µM.
For assay [19] the target is unchanged. The note with it: at 1 µM.
For assay [20], the target named is T4, Tyrosine-protein kinase ITK/TSK (Homo sapiens) (UniProt Q08881).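 Note: mean percent inhibition of ITK from the GSK PKIS screen.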
T4 sequence (whole entry): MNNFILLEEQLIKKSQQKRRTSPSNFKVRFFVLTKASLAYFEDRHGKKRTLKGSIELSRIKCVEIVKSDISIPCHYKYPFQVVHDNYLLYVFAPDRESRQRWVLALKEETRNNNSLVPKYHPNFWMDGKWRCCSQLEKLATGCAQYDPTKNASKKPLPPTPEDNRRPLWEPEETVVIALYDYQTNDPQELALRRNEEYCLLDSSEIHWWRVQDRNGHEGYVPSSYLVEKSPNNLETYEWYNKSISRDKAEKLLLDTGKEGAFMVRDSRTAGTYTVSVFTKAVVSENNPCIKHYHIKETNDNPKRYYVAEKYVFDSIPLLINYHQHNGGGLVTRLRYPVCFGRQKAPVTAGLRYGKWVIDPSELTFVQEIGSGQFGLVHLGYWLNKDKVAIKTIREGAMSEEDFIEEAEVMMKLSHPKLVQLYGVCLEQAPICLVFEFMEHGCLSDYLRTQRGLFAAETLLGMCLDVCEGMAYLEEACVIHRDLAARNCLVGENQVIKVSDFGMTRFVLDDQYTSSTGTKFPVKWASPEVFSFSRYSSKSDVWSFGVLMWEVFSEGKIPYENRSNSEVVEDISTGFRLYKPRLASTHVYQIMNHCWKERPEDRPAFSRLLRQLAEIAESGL
The note with it: at 0.1 µM.

Structures are written as SMILES.

Tyrosine-protein kinase HCK (Homo sapiens), sequence (P08631 2-526 limits assumed): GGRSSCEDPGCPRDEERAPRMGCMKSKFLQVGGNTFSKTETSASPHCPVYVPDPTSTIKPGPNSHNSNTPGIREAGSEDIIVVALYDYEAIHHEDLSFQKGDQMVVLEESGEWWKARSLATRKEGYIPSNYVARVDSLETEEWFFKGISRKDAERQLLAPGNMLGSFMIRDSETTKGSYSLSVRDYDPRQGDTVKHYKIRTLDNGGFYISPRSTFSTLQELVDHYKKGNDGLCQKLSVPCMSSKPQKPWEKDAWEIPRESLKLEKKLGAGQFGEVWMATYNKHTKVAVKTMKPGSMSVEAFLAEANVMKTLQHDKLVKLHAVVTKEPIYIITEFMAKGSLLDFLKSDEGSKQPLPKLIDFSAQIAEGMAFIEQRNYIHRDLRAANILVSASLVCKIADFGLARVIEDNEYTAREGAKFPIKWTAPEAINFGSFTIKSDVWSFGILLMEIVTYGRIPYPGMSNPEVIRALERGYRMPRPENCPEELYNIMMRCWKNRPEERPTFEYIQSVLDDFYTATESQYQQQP
Insulin receptor-related protein (Homo sapiens), sequence (P14616 27-742 limits assumed): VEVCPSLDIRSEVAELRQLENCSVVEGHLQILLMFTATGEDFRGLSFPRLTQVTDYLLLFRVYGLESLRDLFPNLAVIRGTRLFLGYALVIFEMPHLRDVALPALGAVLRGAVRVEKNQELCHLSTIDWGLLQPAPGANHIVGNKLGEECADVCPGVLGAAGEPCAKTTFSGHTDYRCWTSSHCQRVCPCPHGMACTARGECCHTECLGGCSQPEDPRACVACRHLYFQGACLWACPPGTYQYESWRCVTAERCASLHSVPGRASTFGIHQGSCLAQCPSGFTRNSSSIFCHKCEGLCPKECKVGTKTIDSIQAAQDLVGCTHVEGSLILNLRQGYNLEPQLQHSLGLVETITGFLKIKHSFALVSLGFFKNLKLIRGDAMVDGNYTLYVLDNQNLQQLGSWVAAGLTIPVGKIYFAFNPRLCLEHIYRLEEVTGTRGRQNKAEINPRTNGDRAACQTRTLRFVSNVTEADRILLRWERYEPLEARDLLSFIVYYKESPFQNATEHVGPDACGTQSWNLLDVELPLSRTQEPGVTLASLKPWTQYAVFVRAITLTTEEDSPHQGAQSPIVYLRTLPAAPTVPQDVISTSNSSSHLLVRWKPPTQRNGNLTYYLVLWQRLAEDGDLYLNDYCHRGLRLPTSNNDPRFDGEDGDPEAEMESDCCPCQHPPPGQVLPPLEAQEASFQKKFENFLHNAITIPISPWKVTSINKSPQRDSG
Insulin receptor-related protein (Homo sapiens), sequence (P14616 747-1297 limits assumed): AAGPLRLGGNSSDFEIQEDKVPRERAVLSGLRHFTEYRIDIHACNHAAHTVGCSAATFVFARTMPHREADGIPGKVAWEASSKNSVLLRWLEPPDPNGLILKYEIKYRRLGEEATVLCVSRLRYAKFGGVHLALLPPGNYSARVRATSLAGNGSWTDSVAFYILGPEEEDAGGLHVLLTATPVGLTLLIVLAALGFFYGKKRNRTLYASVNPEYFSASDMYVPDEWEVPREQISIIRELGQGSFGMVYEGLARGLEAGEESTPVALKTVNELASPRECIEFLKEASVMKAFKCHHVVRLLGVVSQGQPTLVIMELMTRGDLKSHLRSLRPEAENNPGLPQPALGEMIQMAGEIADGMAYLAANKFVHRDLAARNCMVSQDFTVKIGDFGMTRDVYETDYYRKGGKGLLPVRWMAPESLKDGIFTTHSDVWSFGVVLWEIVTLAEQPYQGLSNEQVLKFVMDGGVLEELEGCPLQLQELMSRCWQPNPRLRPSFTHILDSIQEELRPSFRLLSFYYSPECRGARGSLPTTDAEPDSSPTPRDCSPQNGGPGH
Macrophage colony-stimulating factor 1 receptor (Homo sapiens), sequence (P07333 whole entry): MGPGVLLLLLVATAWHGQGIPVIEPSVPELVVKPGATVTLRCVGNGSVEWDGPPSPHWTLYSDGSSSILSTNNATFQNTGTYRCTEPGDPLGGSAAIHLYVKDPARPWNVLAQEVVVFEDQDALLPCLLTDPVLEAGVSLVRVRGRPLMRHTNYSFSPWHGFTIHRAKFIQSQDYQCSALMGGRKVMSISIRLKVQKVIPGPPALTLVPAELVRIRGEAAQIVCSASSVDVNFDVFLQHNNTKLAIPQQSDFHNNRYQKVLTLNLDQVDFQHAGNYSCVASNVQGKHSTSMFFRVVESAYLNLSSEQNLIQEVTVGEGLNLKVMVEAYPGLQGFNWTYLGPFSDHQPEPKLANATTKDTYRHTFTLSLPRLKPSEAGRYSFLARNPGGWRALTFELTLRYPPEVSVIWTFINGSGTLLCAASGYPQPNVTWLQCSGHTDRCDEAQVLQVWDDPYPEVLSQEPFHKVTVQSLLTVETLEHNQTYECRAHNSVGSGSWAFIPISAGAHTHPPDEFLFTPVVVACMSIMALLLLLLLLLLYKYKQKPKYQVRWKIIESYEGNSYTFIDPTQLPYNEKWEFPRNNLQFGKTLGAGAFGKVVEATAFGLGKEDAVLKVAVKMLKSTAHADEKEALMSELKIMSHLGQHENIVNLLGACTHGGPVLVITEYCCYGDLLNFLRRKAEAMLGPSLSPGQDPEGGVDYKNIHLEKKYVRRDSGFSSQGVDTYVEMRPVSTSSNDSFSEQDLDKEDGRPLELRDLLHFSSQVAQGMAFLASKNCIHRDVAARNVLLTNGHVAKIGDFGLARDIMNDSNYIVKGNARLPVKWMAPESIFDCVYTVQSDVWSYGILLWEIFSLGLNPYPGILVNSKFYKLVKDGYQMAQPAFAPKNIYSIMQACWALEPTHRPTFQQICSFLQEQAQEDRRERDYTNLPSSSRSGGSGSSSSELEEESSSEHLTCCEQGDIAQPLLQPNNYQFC
Tyrosine-protein kinase Fyn (Homo sapiens), sequence (P06241 2-537 limits assumed): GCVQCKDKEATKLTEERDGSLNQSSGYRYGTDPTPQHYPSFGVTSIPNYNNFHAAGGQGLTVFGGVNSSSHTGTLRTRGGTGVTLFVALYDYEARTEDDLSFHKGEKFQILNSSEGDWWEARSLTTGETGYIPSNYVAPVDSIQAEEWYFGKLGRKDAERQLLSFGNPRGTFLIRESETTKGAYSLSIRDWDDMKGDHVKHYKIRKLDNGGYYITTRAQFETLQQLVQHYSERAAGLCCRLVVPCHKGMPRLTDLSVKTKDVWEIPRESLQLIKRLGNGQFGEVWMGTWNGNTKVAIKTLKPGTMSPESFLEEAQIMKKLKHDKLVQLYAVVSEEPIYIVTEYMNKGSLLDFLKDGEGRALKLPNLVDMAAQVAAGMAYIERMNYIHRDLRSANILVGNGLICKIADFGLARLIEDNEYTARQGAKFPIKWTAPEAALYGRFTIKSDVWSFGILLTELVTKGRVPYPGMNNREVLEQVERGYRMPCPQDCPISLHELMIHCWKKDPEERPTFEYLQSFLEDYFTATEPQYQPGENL
Vascular endothelial growth factor receptor 3 (Homo sapiens), sequence (P35916 whole entry): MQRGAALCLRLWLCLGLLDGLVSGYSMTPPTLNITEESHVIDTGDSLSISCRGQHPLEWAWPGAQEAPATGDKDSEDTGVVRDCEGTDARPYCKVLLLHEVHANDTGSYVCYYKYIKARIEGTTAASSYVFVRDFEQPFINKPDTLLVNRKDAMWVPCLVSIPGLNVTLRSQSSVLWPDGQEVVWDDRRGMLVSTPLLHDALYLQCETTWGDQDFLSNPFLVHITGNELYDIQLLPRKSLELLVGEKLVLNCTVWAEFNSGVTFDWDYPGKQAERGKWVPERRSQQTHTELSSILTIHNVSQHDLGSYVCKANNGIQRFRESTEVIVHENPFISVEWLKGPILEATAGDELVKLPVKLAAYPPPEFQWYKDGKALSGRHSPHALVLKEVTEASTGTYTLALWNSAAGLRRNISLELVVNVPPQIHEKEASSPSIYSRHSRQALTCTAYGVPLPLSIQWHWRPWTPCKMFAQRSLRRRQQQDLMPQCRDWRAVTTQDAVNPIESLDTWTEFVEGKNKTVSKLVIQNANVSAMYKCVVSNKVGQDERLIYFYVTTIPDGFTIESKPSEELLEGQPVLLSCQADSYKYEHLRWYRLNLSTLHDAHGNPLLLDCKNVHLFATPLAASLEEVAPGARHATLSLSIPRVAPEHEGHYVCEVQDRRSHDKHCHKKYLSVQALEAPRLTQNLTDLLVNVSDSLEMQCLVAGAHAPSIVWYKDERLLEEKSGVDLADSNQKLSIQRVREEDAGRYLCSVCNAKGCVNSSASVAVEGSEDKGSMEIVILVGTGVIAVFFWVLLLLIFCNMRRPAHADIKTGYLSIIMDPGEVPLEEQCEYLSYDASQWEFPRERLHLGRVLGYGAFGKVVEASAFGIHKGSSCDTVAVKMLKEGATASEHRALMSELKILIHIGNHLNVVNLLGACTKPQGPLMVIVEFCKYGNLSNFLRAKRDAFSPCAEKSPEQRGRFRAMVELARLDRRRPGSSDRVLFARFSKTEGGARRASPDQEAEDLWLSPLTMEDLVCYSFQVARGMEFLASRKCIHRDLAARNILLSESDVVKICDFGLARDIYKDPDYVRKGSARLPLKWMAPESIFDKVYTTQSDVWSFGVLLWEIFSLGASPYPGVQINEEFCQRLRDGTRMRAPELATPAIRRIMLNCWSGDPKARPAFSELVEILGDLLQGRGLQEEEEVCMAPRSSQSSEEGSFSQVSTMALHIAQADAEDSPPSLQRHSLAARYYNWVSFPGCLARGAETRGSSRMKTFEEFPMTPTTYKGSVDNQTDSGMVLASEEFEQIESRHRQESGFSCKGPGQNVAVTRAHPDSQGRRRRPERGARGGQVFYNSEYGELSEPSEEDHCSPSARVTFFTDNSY

As a reminder, the inhibition is the change of the read-out against control, counted positive when it falls. In the case of `c1cnn2ncc(-c3ccnc(Nc4ccc5c(c4)OCCO5)n3)c2c1`, the inhibition was 49.9% in [1]; 8.35% in assay [2]; 29.4% in [3]; 11.9% in assay [4]; 36.1% in assay [5]; 8.6% in assay [6]. The inhibition in [7] worked out at 21.8%; in [8], 44.5%; in assay [9] it was 85.7%; in assay [10] it was 1.57%; in assay [11], 8.63%; in assay [12] it was 6.09%. The inhibition in assay [13] was found to be 16.8%; in assay [14] it was 15%; in assay [15], 56.6%; in assay [16], 12.7%; in assay [17], 58.5%; in assay [18], 5.36%. The inhibition in assay [19] came out at 15.2%; in [20], 1.86%.
Turning to `COC(=O)Nc1nc2cc(Oc3cccc(NC(=O)Nc4cc(C(F)(F)F)ccc4F)c3)ccc2[nH]1`, the inhibition came out at 0.95% in [1]; 1.57% in assay [2]; 0.56% in [3]; 0.37% in [4]; 0.94% in [5]; 1.33% in [6]. In addition, the inhibition in assay [7] was 11.4%; in assay [8], 4.37%; in assay [9] it was 27.8%; in [10], 1.12%; in [11], 7.79%; in [12], 1.11%. The inhibition is 7.7% in assay [13]; -1.77% in assay [14]; -0.89% in [15]; 2.67% in assay [16]; 2.78% in assay [17]; -1.56% in assay [18]. In addition, the inhibition in assay [19] is -0.86%; in [20] it was 0.34%.
Take `CCc1cccc(NC(=O)Nc2ccc(Oc3ccc4nc(NC(=O)OC)[nH]c4c3)cc2)c1`: the inhibition in assay [1] worked out at 3.95%; in assay [2] it was 2.03%; in assay [3], 1.1%; in assay [4] it was 6.8%; in assay [5] it was 6.29%; in [6] it was 7.64%. The inhibition is 16.3% in assay [7]; 44.8% in assay [8]; 54.6% in assay [9]; -2.29% in assay [10]; 4.72% in assay [11]; 4.76% in [12]. The inhibition in [13] is 7.28%; in [14], 5.04%; in assay [15], 2.45%; in [16], -2.61%; in assay [17] it was 0.47%; in [18] it was 2.05%. For the same compound, the inhibition in assay [19] turned out to be 3.39%; in assay [20], 0.3%.
